Rows were chosen to be rich in hits. Some 15% of all compounds tested hit in one or more screens of this group.
RORgamma inh: qHTS for inhibitors of ROR gamma transcriptional activity; Nuclear receptor ROR-gamma (Mus musculus), P51450; Drosophila S2 Gal4-RORgamma UAS-luciferase reporter, 20 h; Potency, µM (titrated, usually from 53.6 µM), usual class: inhibitors; 5.4% of 310,000 active; AID 2551, 2010; further: nearly all actives have a fitted effect of over 60% in size
Target sequence (P51450 whole entry, looked up, the tested form may be a part): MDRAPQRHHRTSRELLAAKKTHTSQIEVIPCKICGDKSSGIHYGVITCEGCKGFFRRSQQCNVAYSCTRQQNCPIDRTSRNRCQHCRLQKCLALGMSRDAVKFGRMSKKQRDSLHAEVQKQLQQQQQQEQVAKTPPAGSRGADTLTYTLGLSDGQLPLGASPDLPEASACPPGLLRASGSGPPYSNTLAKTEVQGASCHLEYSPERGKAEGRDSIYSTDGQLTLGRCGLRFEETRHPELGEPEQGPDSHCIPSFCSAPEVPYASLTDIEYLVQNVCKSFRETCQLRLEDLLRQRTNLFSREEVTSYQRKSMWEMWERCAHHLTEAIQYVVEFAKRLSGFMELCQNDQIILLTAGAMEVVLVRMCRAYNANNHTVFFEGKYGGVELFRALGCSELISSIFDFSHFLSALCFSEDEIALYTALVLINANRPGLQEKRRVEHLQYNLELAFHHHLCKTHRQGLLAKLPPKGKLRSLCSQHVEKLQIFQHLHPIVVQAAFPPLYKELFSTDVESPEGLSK
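Using a luciferase readout, inhibitors were identified by reduced reporter activity in Drosophila cells coexpressing a copper-inducible Gal4–ROR gamma fusion and UAS-driven Photinus luciferase, incubated 20 hr after 700 uM copper sulfate.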
ELG1 DNA repair: qHTS screen for small molecules that inhibit ELG1-dependent DNA repair in human embryonic kidney (HEK293T) cells expressing luciferase-tagged ELG1. HEK293T ELG1-luciferase reporter, luminescence, 16 h; DNA damage induced by 5-fluorouridine. Potency, µM (doses to about 46.1 µM), actives largely listed as inhibitors. 2.3% of 330,000 active. AID 504467, 2011; further: nearly all actives have a fitted effect of over 55% in size
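Overnight (16 hr) co-exposure of 2,000 cells/well to 5-fluorouridine and compound at 37 °C preceded detection. Luciferase was quantified via ONE-Glo luminescence; loss of signal denotes inhibition.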
TDP1 cell noCPT: qHTS for Inhibitors of human tyrosyl-DNA phosphodiesterase 1 (TDP1): qHTS in cells in absence of CPT; DT40 Tdp1-/- hTDP1 cells, no CPT, ATP luminescence, 48 h; 15% of 420,000 active; Potency, µM (top dose mostly 46.2 µM), hits mostly inhibitors; further: nearly all actives have a fitted effect of over 55% in size
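Readout: luminescence from CellTiter-Glo after 30 min in the dark at RT. Cells: DT40 Tdp1-/- with stable hTDP1, 400/well. Exposure: compounds alone, ≥48 hr, 37 °C.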
DT40 TDP1 CPT: qHTS for Inhibitors of human tyrosyl-DNA phosphodiesterase 1 (TDP1): qHTS in cells in presence of CPT | Potency, µM (doses to about 46.2 µM), most hits filed as inhibitors | chicken DT40 Tdp1-/-;hTDP1 cells + 20 nM CPT, ATP luminescence, 48 h | 12% of 420,000 active; further: nearly all actives have a fitted effect of over 55% in size
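Chicken DT40 Tdp1-/- cells complemented with human TDP1, 400 cells/well, exposed to compounds plus 20 nM camptothecin for at least 48 h at 37 C; viability read as ATP content by CellTiter-Glo luminescence.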
ALOX12 inh: Primary qHTS assay for inhibitors of human arachidonate 12S-lipoxygenase (ALOX12): Round 2 | Polyunsaturated fatty acid lipoxygenase ALOX12 (Homo sapiens), P18054 | purified 12hLO, xylenol orange hydroperoxide absorbance | Potency, µM (titrated, usually from 108 µM), most hits filed as inhibitors | 1.1% of 580,000 active
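Hydroperoxide product was detected by ferrous iron/xylenol orange as the 573 to 405 nm absorbance ratio. Arachidonic acid at 40 uM (final) was turned over for 30 min at room temperature by 150 nM human 12hLO, pH 7.0 Hepes buffer, after 15 min compound preincubation.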
Gal4-VP16 FLuc: VP16 counterscreen qHTS for inhibitors of ROR gamma transcriptional activity. Drosophila S2 Gal4-VP16 UAS-luciferase, luminescence, 20 h. Potency, µM (series often up to 53.6 µM), most hits filed as inhibitors. 3.5% of 310,000 active;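 further: Gal4-VP16 expression switched on by copper sulfate through the metallothionein promoter; nearly all actives have a fitted effect of over 50% in size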
Of the large screens only hits and unclear results are named; the others gave an inactive call. The call rests on the fitted dose curve; in most records, active means well fitted curve in the direction sought with a large enough effect; inconclusive means small, poorly fitted or top-dose-only effect, or another doubt; inactive means no such curve, though single readings can be large; an effect the other way counts as inactive or inconclusive.

O=C(CCCN1C(=O)S/C(=C\c2ccccc2)C1=O)NNC(=O)c1ccccc1O	RORgamma inh 0.45µM, ELG1 DNA repair inconclusive, TDP1 cell noCPT 9.2µM, DT40 TDP1 CPT 12µM, Gal4-VP16 FLuc 2.5µM
CC(C)=C/C(C)=N/Nc1ccc(S(N)(=O)=O)cc1[N+](=O)[O-]	none (no result: RORgamma inh, ELG1 DNA repair, TDP1 cell noCPT, DT40 TDP1 CPT, Gal4-VP16 FLuc)
COc1cc(/C=N/n2cnnc2)ccc1OC(=O)c1cccnc1	RORgamma inh inconclusive, TDP1 cell noCPT inconclusive, DT40 TDP1 CPT inconclusive, Gal4-VP16 FLuc 11.2µM
O=C(Nc1ccc(C(=O)O)cc1)/C(=C\C=C\c1ccccc1)NC(=O)c1ccccc1Cl	none
O=C(CCN1C(=O)/C(=C\c2ccccc2)SC1=S)NNC(=O)c1ccccc1O	TDP1 cell noCPT 26µM, DT40 TDP1 CPT 21µM
Cc1ccccc1-c1cc2nc(NCCN3CCCC3)n(C)c(=O)c2s1	TDP1 cell noCPT inconclusive, DT40 TDP1 CPT inconclusive (no result: RORgamma inh, ELG1 DNA repair, Gal4-VP16 FLuc)
O=C(Nc1ccc(Cl)c(S(=O)(=O)N2CCOCC2)c1)c1cccs1	ELG1 DNA repair 26µM, TDP1 cell noCPT inconclusive, DT40 TDP1 CPT inconclusive (no result: RORgamma inh, Gal4-VP16 FLuc)
CCc1ccc2nc(N(CCCN(C)C)C(=O)c3ccc(S(=O)(=O)N(C)C4CCCCC4)cc3)sc2c1	RORgamma inh inconclusive, TDP1 cell noCPT inconclusive, DT40 TDP1 CPT 16µM, Gal4-VP16 FLuc inconclusive
CN(C)CCNC(=O)c1ccc2c(c1)N(Cc1c(F)cccc1Cl)C(=O)c1ccccc1S2	TDP1 cell noCPT 23.1µM, DT40 TDP1 CPT 16.4µM, ALOX12 inh inconclusive (no result: RORgamma inh, ELG1 DNA repair, Gal4-VP16 FLuc)
Cc1nn(C)c2ncc(NC(=O)CCc3ncc(-c4ccc(F)cc4)o3)cc12	none (no result: RORgamma inh, ELG1 DNA repair, TDP1 cell noCPT, DT40 TDP1 CPT, Gal4-VP16 FLuc)
COc1ccc(CCNC(=O)C(=O)NCC(c2cccnc2)N2CCN(c3ccccc3)CC2)cc1 (stereo not drawn)	TDP1 cell noCPT 18µM, DT40 TDP1 CPT 23µM (no result: RORgamma inh, ELG1 DNA repair, Gal4-VP16 FLuc)
Cc1ccc(NC(=O)CNc2cccc(S(=O)(=O)N3CCCCC3)c2)cc1F	TDP1 cell noCPT inconclusive, DT40 TDP1 CPT inconclusive (no result: RORgamma inh, Gal4-VP16 FLuc)
COc1ccc(N2C(=O)c3ccccc3NC2c2cnn(-c3ccccc3)n2)c(OC)c1 (stereo not drawn)	none (no result: RORgamma inh, ELG1 DNA repair, TDP1 cell noCPT, DT40 TDP1 CPT, Gal4-VP16 FLuc)
CCCc1nn2c(=O)cc(CSc3ccccc3NC(=O)c3ccco3)nc2s1	none (no result: RORgamma inh, ELG1 DNA repair, TDP1 cell noCPT, DT40 TDP1 CPT, Gal4-VP16 FLuc)
CNC(=S)NCc1ccc(OC)cc1	none
Cc1ccccc1-c1cc2nc(NCCOc3ccccc3)n(C)c(=O)c2s1	TDP1 cell noCPT inconclusive, DT40 TDP1 CPT inconclusive (no result: RORgamma inh, ELG1 DNA repair, Gal4-VP16 FLuc)
O=C(CCS(=O)(=O)c1ccc(Cl)cc1)Nc1nnc(-c2ccco2)o1	TDP1 cell noCPT inconclusive, DT40 TDP1 CPT 9.2µM (no result: RORgamma inh, Gal4-VP16 FLuc)
N#Cc1ccc(COc2ccccc2C(N)=O)cc1	none (no result: RORgamma inh, ELG1 DNA repair, TDP1 cell noCPT, DT40 TDP1 CPT, Gal4-VP16 FLuc)
COc1ccc2c(c1)CCC(C)N2C(=O)C(=O)c1c[nH]c2ccccc12 (stereo not drawn)	TDP1 cell noCPT inconclusive, DT40 TDP1 CPT 21µM
COc1cc(NC(=O)C2=C(N3CCOCC3)/C(=C\c3ccc(N(C)C)cc3)CCC2)cc(OC)c1OC	RORgamma inh inconclusive, ELG1 DNA repair inconclusive, TDP1 cell noCPT 2.91µM, DT40 TDP1 CPT 7.31µM
CCN(CC)Cc1cnc2c(C(=O)N3CCC(C(N)=O)CC3)cnn2c1	none (no result: RORgamma inh, ELG1 DNA repair, TDP1 cell noCPT, DT40 TDP1 CPT, Gal4-VP16 FLuc)
O=C(/C=C/c1cccnc1)c1cc(F)ccc1O	ELG1 DNA repair inconclusive, TDP1 cell noCPT 21µM, DT40 TDP1 CPT inconclusive, Gal4-VP16 FLuc inconclusive
CC[C@]12c3[nH]c4ccc(Cl)cc4c3CCN1C(=O)[C@@H](CC(=O)NCCC1=CCCCC1)C[C@@H]2C(=O)N1CCN(C(=O)c2ccco2)CC1	ELG1 DNA repair 16µM, TDP1 cell noCPT inconclusive, DT40 TDP1 CPT 21µM, ALOX12 inh 25µM (no result: RORgamma inh, Gal4-VP16 FLuc)
Cc1nc(N2CCCC2)c2c(C(=O)N3CCN(c4ccc(F)cc4)CC3)c(C)oc2n1	none (no result: RORgamma inh, ELG1 DNA repair, Gal4-VP16 FLuc)
CCOc1ccc(N=Nc2ccc(O)c3ncccc23)cc1	RORgamma inh 0.28µM, ELG1 DNA repair inconclusive, TDP1 cell noCPT inconclusive, DT40 TDP1 CPT inconclusive, Gal4-VP16 FLuc 0.4µM
O=C1NC[C@H](CCCCN2C[C@@H](Cc3ccccc3)N(Cc3ccccc3)C(=O)C2=O)N(CCC2CCCCC2)C1=O	TDP1 cell noCPT inconclusive, ALOX12 inh inconclusive (no result: RORgamma inh, ELG1 DNA repair, Gal4-VP16 FLuc)
O=C(CSc1nncn1-c1ccccc1F)Nc1ccccc1C(=O)NCCc1ccccc1	none (no result: RORgamma inh, ELG1 DNA repair, TDP1 cell noCPT, DT40 TDP1 CPT, Gal4-VP16 FLuc)
Cc1ccc(C(=O)C[n+]2ccc(Cc3ccccc3)cc2)cc1	ELG1 DNA repair 7.3µM, TDP1 cell noCPT 5.8µM, DT40 TDP1 CPT 5.8µM
CC1(c2ccccc2)CC(C)(C)n2c(O)c(C3=NC(=S)NC3=O)c3cccc1c32 (stereo not drawn)	TDP1 cell noCPT 23.1µM, DT40 TDP1 CPT inconclusive
CCOc1ccccc1NC(=O)c1c(NC(=O)Cc2ccc(OC)cc2)sc2c1CCC2	TDP1 cell noCPT 5.8µM, DT40 TDP1 CPT 8.2µM, ALOX12 inh inconclusive (no result: RORgamma inh, ELG1 DNA repair, Gal4-VP16 FLuc)
Cn1cc(S(=O)(=O)N2CCCC2)cc1C(=O)Nc1cccc(C(F)(F)F)c1	TDP1 cell noCPT inconclusive
CCOC(=O)C(C)C(C)=O (stereo not drawn)	TDP1 cell noCPT 6.5µM, DT40 TDP1 CPT 6.5µM (no result: ALOX12 inh)
CCCn1c(=O)n(CC(=O)Nc2ccc(Cl)cc2)c(=O)c2c1nc(C)n2CCOC	none (no result: RORgamma inh, ELG1 DNA repair, TDP1 cell noCPT, DT40 TDP1 CPT, Gal4-VP16 FLuc)
O=C(O)CSc1cc(C(F)(F)F)nc(-c2ccccn2)n1	none
